High-throughput results: PubChem BioAssay, The Scripps Research Institute Molecular Screening Center
Hits are enriched below; roughly 2.3% of the tested compounds scored in any of these assays.
M1 PAM: human M1 muscarinic receptor positive allosteric modulators, primary screen, CHO-K1 cells, Fluo-8 calcium fluorescence, 1536-well | Muscarinic acetylcholine receptor M1 (Homo sapiens), P11229 | CHO-K1 hM1, ACh EC20; 0% = ACh EC20, 100% = maximal ACh | activation, % at 3 µM | hit rate 0.088% among 360,000 | AID 588819, 2011; in the data active = activation above about 19%, passing the limit was not always enough
Target sequence (P11229 whole entry, looked up): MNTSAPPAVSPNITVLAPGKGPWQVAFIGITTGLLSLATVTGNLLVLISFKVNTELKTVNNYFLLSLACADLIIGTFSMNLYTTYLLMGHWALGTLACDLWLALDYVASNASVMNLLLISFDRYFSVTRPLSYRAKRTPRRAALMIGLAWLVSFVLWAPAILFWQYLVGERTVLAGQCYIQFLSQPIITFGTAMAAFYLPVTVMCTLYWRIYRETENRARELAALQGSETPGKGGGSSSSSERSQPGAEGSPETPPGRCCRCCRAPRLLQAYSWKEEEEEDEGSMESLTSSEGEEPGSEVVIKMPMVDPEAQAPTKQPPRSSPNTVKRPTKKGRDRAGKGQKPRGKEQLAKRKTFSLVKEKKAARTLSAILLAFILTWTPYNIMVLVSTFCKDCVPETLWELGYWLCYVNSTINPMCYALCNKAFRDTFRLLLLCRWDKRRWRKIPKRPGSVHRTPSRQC
CHO-K1 Ca antag: nonselective inhibitor or artifact in parental CHO-K1 cells; inhibition, % at 3 µM; AID 602250; hit rate 0.6% among 360,000; ATP-induced calcium, Fluo-8 fluorescence;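 active = inhibition above a per-plate cutoff, the plate's mean sample inhibition plus 3 SD, cut at about 24% in these data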;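 note: 0% = DMSO plus EC80 ATP and 100% = DMSO alone without ATP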
CHRM1 antagonist: human M1 muscarinic receptor antagonists, primary screen, CHO-K1 cells, Fluo-8 calcium fluorescence, 1536-well; Muscarinic acetylcholine receptor M1 (Homo sapiens), P11229; CHO-K1 hM1, ACh EC80 antagonist; inhibition, % at 3 µM; hit rate 1.3% among 360,000; AID 588852, 2011;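 active = percent inhibition above its own plate's cutoff, namely the mean of that plate's compound wells plus 3 SD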;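 note: peak over basal fluorescence ratio during 140 s after agonist addition; 0% = ACh EC80 plus DMSO and 100% = DMSO alone without agonist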
M1 PAM parental: nonselective calcium activators in parental CHO-K1 cells, primary screen, counter-screen for M1 PAM project, cell-based, Fluo-8 calcium fluorescence, full deck, 1536-well; ATP EC20; 0% at ATP EC20, 100% at ATP max; activation, % at 3 µM; hit rate 0.02% among 360,000;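 active = activation above the run cutoff, the mean activation of all test compounds plus 3 SD, cut at about 40% in these data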;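 note: peak over basal fluorescence ratio in a 140 s read after ATP addition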
CHO-K1 Ca ag: counter-screen for M1 agonists: effect in parental CHO-K1 cells | Fluo-8 calcium fluorescence; scaled to maximal ATP response, vehicle zero | hit rate 0.48% among 360,000 | activation, % at 3 µM; in the data active = activation above about 15%;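 note: untransfected CHO-K1 host cells lacking M1 receptor as counterscreen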
M1 ag: human M1 muscarinic receptor agonists, primary screen, Fluo-8 calcium fluorescence, CHO-K1 cells, HTS. Muscarinic acetylcholine receptor M1 (Homo sapiens), P11229. CHO-K1 hM1, agonist mode; 0% DMSO, 100% acetylcholine EC100. activation, % at 3 µM. hit rate 0.33% among 360,000;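 active = activation above the run's mean compound activation plus 3 SD, cut at about 16% in these data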;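 note: peak over basal fluorescence ratio within a 140 s kinetic read after compound addition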
* marks the source's active call; other numbers are inactive results; . = no result shown; ! = not confirmed by another sample.

SMILES	M1 PAM	CHO-K1 Ca antag	CHRM1 antagonist	M1 PAM parental	CHO-K1 Ca ag	M1 ag
CC(=O)c1c(C)[nH]c(C(=O)Nc2cccc(C(F)(F)F)c2)c1C	-16	4	25*	-11	18*	3
COc1cc2c(cc1OC)-c1nnc(C)n1C1(CCCC1)C2	4	27*	-4	-9	-1	-4
O=C(OC1CO[C@H]2O[C@@H]1[C@H](OC(=O)c1ccccc1)[C@H]2OC(=O)c1ccccc1)c1ccccc1 (some centres not stated)	6	5	-11	-10	0	0
CO/N=C/c1ccc(N2CCN(C(=O)c3ccc(Cl)cc3Cl)CC2)c([N+](=O)[O-])c1	-9	22	24*	3	12	10
Cc1cc(C)cc(Nc2ncc3c(n2)CCCC3=O)c1	3	2	-3	8	-1	-5
CC(Sc1nc(N)cc(=O)[nH]1)C(=O)Nc1ccc(N2CCOCC2)cc1 (configuration not stated)	10	-12	-22	31	1	-4
CC(C)c1ccc(N2C(=O)CSC23C(=O)N2CCCc4cccc3c42)cc1 (configuration not stated)	-21	-5	98*	21	1	-8
O=C(CSc1nnc(-c2cccs2)n1C1CC1)NC1CCS(=O)(=O)C1 (configuration not stated)	4	-2	0	-6	0	-3
O=C1C(Cl)=C(N2CCN(Cc3ccccc3)CC2)C(=O)N1Cc1ccccc1	-25	8	57*	11	1	-7
CCOC(=O)C1CCCN(C(=O)CCc2nnc(-c3ccc(C(C)=O)s3)o2)C1 (configuration not stated)	-11	-13	9	14	1	29*
N#CC1=C(N)NC(SCc2ccc(Br)cc2)=C(C#N)C12CCCCC2	-4	24*	13	5	8	0
O=C(CN1CCN(C(c2ccccc2)c2ccccc2)CC1)N1CCN(c2ccccc2)CC1	-24	1	81*	2	0	-10
COc1cccc(CNc2nc(NCC3CC3)nc3ccsc23)c1OC	-27	5	35	-13	4	-4
CC(=O)OCCn1c2nc(=O)[nH]c(=O)c-2nc2cc(C)c(C)cc21	-27	38*	38*	-12	186*	202*
COC(CNC(=O)C1CCCN(S(=O)(=O)c2c(C)noc2/C=C/c2cccs2)C1)OC (configuration not stated)	6	-2	3	12	15*	-2
Cc1ccc(-c2csc(NC(=O)c3cc([N+](=O)[O-])ccc3N3CCOCC3)n2)cc1	4	-3	-11	5	0	-2
CC1CCCCC1NC(=O)CSc1nnc(-c2ccco2)n1N (configuration not stated)	-2	2	-11	-2	0	-1
Cc1cc(Cl)c(OCCOCCN2CCN(C)CC2)c(Br)c1	-8	16	15	-10	1	-10
CCCCCCCn1c(=O)c(C(=O)OC)c(N)c2ccccc21	-15	4	28	-8	23*	4
CC(C)(C)C(=O)NC(=S)Nc1sc2c(c1C(N)=O)CCC2	3	4	2	-13	0	-3
CC(NC(=O)C1CCN(S(=O)(=O)c2cccs2)CC1)c1cccc(Cl)c1 (configuration not stated)	6	-7	-5	4	2	-4
Cc1cccc(NC(=O)CN2C(=O)S/C(=C\c3cc(C)n(C)c3C)C2=O)c1	-7	-8	12	21	4	-1
CNc1oc(-c2ccc(Cl)cc2)nc1P(=O)(c1ccccc1)c1ccccc1	5	-14	11	49*	0	0
COc1ccc(-c2nc3c(c(SCC(=O)N4CCOCC4)n2)COC(C)(C)C3)cc1	5	30*	1	-6	0	-4
O=C(CCN1CCN(Cc2ccccc2)CC1)Nc1ccc(OCc2ccccc2)cc1	-16	23	24*	3	7	1
SMILES	M1 PAM	CHO-K1 Ca antag	CHRM1 antagonist	M1 PAM parental	CHO-K1 Ca ag	M1 ag
CC(C)C[C@H]1COc2cc(N3CC[C@H](O)C3)ccc2S(=O)(=O)N1	.	-5	.	22	3	.
CC(C)S(=O)(=O)c1cnc(-c2ccccn2)nc1N	-3	13	10	-13	0	-4
CN(C)CCOc1ccccc1-c1ccccc1	-21	2	45*	4	0	-6
O=C(Nc1ccccc1)c1cc(C2CCCN(C(=O)c3ccccc3)C2)on1 (configuration not stated)	1	-14	-9	17	2	-8
CC(=O)c1cc2cccc(OC3(C)CCN(Cc4ccc(-c5ccccn5)cc4)C3)c2o1 (configuration not stated)	-26	-3	35*	13	5	-8
CC(C)C(=O)Nc1ccc2c(c1)nc(CCN1CCN(c3ccccn3)CC1)n2C	-16	-4	24	9	0	-9
Cn1c(CCC(=O)OCC(=O)Nc2ccc(Oc3ccccc3)cc2)nc(=O)c2ccccc21	-29	0	37*	10	1	-11
CC1(C)CCC[C@]2(C)[C@H]3Cc4cc(O)ccc4O[C@]3(C)CC[C@@H]12	3	-21	-2	11	0	-6
C/C(=N/OC(=O)c1c(-c2ccccc2Cl)noc1C)c1cnccn1	-20	-1	74*	6	2	-3
COc1ccc(/C=C/C(=O)NC(=S)NNC(=O)c2cccs2)cc1	-10	-8	9	9	5	21*
Cc1cc(C)cc(NC(=O)CSc2nc(=O)n3cc(C)ccc3n2)c1	11	13	-12	11	0	-1
CCOC(=O)C1=C(C)N(c2ccccc2)C(=O)NC1c1cccc([N+](=O)[O-])c1 (configuration not stated)	-23	0	68*	6	0	-9
O=C(CC1CC2CCC1C2)NC1CCCCCCC1 (configuration not stated)	2	-11	-6	12	0	-7
CN(C)CCC1c2ccc(Cl)cc2CCc2cccnc21 (stereo not drawn) (tested in a mixture with another compound)	-28	-4	49*	4	8	-11
O=C(COC(=O)C1CCN(/C=C/C(=O)C(F)(F)F)CC1)Nc1cccc(F)c1	-3	5	3	-8	1	0
CCCCn1c(N)c(N(CC)C(=O)c2cc(OC)cc(OC)c2)c(=O)[nH]c1=O	4	-3	0	6	16*	-6
